Source: PubChem BioAssay (NCATS)
Records with an inconclusive call do not appear. Calls of active or inactive are those of the source. Calls come from the whole dose curve; as a rule, active = well fitted inhibition curve with a large enough effect; inconclusive = small, poorly fitted or top-dose-only effect; inactive = flat fitted curve, though single readings scatter.

Each molecule was assayed against Lysine-specific demethylase 5B (Homo sapiens) (UniProt Q9UGL1) (assay: Optimization screen for KDM5B Histone Demethylases FDH coupled qHTS against the LOPAC library (AID 1347166; note: 0% is about no effect)). Conditions: KDM5B demethylation, FDH-coupled NADH fluorescence (FDH is formaldehyde dehydrogenase); series mostly up to 57.5 µM; activity, negative = inhibition: at the top concentration.
Chain of Lysine-specific demethylase 5B (Homo sapiens) (Q9UGL1 whole entry, looked up): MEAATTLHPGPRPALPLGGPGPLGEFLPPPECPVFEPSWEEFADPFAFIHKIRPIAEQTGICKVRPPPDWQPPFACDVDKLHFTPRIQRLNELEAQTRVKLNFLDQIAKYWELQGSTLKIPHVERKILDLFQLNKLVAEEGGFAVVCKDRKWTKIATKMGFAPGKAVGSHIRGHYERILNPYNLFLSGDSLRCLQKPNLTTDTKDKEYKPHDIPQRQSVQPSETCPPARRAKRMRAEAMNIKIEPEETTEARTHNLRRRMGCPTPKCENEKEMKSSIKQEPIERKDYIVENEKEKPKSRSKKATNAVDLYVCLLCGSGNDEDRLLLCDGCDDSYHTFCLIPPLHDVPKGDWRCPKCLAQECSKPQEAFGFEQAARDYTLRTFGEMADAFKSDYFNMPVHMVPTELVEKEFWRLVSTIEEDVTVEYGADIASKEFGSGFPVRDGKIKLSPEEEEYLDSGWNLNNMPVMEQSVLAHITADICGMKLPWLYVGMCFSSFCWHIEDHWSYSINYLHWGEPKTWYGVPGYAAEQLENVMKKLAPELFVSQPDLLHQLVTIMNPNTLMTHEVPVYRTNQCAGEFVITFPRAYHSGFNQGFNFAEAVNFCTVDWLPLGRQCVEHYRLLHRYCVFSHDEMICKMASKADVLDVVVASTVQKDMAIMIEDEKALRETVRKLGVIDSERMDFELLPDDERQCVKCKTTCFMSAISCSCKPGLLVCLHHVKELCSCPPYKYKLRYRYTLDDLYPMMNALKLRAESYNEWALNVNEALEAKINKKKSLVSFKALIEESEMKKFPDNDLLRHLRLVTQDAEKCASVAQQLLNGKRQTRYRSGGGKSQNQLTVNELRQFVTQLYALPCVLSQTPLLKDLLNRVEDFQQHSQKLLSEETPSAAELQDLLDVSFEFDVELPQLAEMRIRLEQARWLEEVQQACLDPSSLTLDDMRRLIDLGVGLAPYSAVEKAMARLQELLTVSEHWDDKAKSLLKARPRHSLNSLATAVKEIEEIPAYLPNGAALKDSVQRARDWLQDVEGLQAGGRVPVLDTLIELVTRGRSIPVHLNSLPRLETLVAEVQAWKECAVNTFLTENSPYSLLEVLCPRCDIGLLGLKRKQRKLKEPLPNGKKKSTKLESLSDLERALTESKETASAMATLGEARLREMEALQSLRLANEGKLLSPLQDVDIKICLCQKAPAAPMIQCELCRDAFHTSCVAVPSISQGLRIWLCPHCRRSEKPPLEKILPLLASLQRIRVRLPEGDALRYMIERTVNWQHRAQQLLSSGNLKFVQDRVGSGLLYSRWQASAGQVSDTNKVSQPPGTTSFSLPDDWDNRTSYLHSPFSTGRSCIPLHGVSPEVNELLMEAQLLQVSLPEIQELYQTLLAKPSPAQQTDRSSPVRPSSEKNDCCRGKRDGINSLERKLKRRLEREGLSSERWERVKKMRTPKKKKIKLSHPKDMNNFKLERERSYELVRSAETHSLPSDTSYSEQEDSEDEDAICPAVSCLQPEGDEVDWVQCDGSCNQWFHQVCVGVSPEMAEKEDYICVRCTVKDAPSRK
Outline: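 KDM5BDeltaAP (200nM final) preincubated 10 min with compound, then 12.5uM H3K4Me3, 25uM a-ketoglutarate, ascorbate, Fe(II), NAD+ and FDH added; 50mM HEPES pH 7.5, 0.01% Tween-20. NADH fluorescence (340/450 nm) change over 30 min, room temperature.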

Question: Which “activity, negative = inhibition” value does the source give for `C[C@]12CCC(=O)C(O)=C1CC[C@@H]1[C@@H]2CC[C@]2(C)C(=O)CC[C@@H]12` here?
Answer: -16.1% (inactive)

Question: For `CCCC(C)(COC(N)=O)COC(=O)NC(C)C` (centres undefined), which “activity, negative = inhibition” value is on record?
Answer: 1.45% (inactive)

Question: How did the “activity, negative = inhibition” value turn out when `CCCN1CCC[C@@H]2Cc3nc(N)ncc3C[C@H]21` was run?
Answer: -24.5% (inactive)

Question: `C=C(C)[C@H]1Cc2c(ccc3c2O[C@@H]2COc4cc(OC)c(OC)cc4[C@@H]2C3=O)O1` was tested. Which “activity, negative = inhibition” value did it give?
Answer: -18.9% (inactive)
